From a collection of fitness landscapes (doi:10.1126/science.1257360) come the findings set out here.

Over roughly 140,000 sequences, “enrichment ratio after two sorts for PhoP signalling” has its median near 0; the highest 2% begin near 11. Only a selection was taken, and the highest values are over-represented in it overall.

B1: PhoQ; a variant is named by its letters at X, in order, P23837 (parent)
chain: MKKLLRLFFPLSLRVRFLLATAAVVLVLSLAYGMVALIGYSVSFDKTTFRLLRGESNLFYTLAKWENNKLHVELPENIDKQSPTMTLIYDENGQLLWAQRDVPWLMKMIQPDWLKSNGFHEIEADVNDTSLLLSGDHSIQQQLQEVREDDDDAEMTHSVAVNVYPATSRMPKLTIVVVDTIPVELKSSYMVWSWFIYVLSANLLLVIPLLWVAAWWSLRPIEALAKEVRELEEHNRELLNPATTRELTSLVRNLNRLLKSERERYDKYRTTLTDLTHSLKTPLXXLQXXLRSLRSEKMSVSDAEPVMLEQISRISQQIGYYLHRASMRGGTLLSRELHPVAPLLDNLTSALNKVYQRKGVNISLDISPEISFVGEQNDFVEVMGNVLDNACKYCLEFVEISARQTDEHLYIVVEDDGPGIPLSKREVIFDRGQRVDTLRPGQGVGLAVAREITEQYEGKIVAGESMLGGARMEVIFGRQHSAPKDE

This assay covers variants of B1. Put plainly: enrichment ratio after two sorts for PhoP signalling (ratio (wild type AVST 3.29)); higher = more functional. Conditions: with PhoP (E. coli).
HEDR: the enrichment ratio is at most 0.25.

Consider DAFY, for which the enrichment ratio was at most 0.25.

Regarding QNHA, the enrichment ratio was at most 0.25.

Consider MIDS, for which the enrichment ratio is at most 0.25.

Turning to PWKL, the enrichment ratio is at most 0.25.

As to HVPL, the enrichment ratio is at most 0.25.

In the case of VFFI, the enrichment ratio was at most 0.25.

In the case of KESQ, the enrichment ratio is at most 0.25.

HGIC: the enrichment ratio is at most 0.25.

Take KKCM: the enrichment ratio is at most 0.25.

As to MKCM, the enrichment ratio was at most 0.25.

As to AKCM, the enrichment ratio is 15.6.

Take HKCM: the enrichment ratio is at most 0.25.

As for TKCM, the enrichment ratio stood at 46.1.

For AICM, the enrichment ratio was 6.05.

In the case of SKKH, the enrichment ratio was at most 0.25.

Regarding PYDF, the enrichment ratio was at most 0.25.

As to MIQV, the enrichment ratio was at most 0.25.

For the variant GAMG, the enrichment ratio was at most 0.25.

Take NSLI: the enrichment ratio worked out at 4.88.

For the variant VSLA, the enrichment ratio stood at 0.756.

As for FALS, the enrichment ratio amounted to 8.07.

In the case of TSLI, the enrichment ratio was determined as 11.8.

Turning to RSLI, the enrichment ratio was at most 0.25.

On to ISLI, for which the enrichment ratio was 11.2.

As to ISLT, the enrichment ratio was 0.863.

Consider MMLI, for which the enrichment ratio was at most 0.25.

Consider ISLA, for which the enrichment ratio was at most 0.25.

Regarding VSLI, the enrichment ratio is 14.

In the case of FALI, the enrichment ratio is 15.1.

Turning to FALA, the enrichment ratio was determined as 5.9.

Consider ENRC, for which the enrichment ratio is at most 0.25.

Regarding VSCH, the enrichment ratio came out at 2.85.

Take TYRA: the enrichment ratio was at most 0.25.

For DETW, the enrichment ratio was at most 0.25.

Consider WTDY, for which the enrichment ratio was at most 0.25.

Take PCSF: the enrichment ratio was at most 0.25.

On to NFAL, for which the enrichment ratio is at most 0.25.

On to WRVV, for which the enrichment ratio is at most 0.25.

In the case of FCLI, the enrichment ratio was 7.58.

For the variant FSLI, the enrichment ratio is 12.9.

Regarding KSLI, the enrichment ratio is at most 0.25.

PMYI: the enrichment ratio is at most 0.25.

Take KKIH: the enrichment ratio is at most 0.25.

As to TKIH, the enrichment ratio was 15.7.

On to SQIH, for which the enrichment ratio was found to be 12.4.

Regarding HKIH, the enrichment ratio was at most 0.25.

SCIH: the enrichment ratio was found to be 1.7.

In the case of SDIH, the enrichment ratio worked out at 2.15.

In the case of GFSR, the enrichment ratio is at most 0.25.

Turning to REWS, the enrichment ratio was at most 0.25.

As for WQHV, the enrichment ratio was at most 0.25.

With ASQY, the enrichment ratio is at most 0.25.

Consider LLWC, for which the enrichment ratio is at most 0.25.

For LEFP, the enrichment ratio was at most 0.25.

Regarding LEFC, the enrichment ratio turned out to be 12.9.

As to LEWC, the enrichment ratio was 17.6.

Turning to LEFA, the enrichment ratio turned out to be 1.62.

Take LRWC: the enrichment ratio is at most 0.25.

With WGSE, the enrichment ratio was at most 0.25.

As for FYLD, the enrichment ratio is at most 0.25.

Consider PSVE, for which the enrichment ratio is at most 0.25.

Take TCQI: the enrichment ratio came to 15.2.

Turning to TCIS, the enrichment ratio was at most 0.25.

For TCII, the enrichment ratio is at most 0.25.

With KSWN, the enrichment ratio was at most 0.25.

For TCWN, the enrichment ratio came to 14.9.

Regarding TCQQ, the enrichment ratio worked out at 11.5.

On to KCQY, for which the enrichment ratio was at most 0.25.

For KCQI, the enrichment ratio was at most 0.25.

Consider TCQY, for which the enrichment ratio was 31.4.

For FCQI, the enrichment ratio is at most 0.25.

For TCVQ, the enrichment ratio is at most 0.25.

With TCGQ, the enrichment ratio is at most 0.25.

For the variant SLAF, the enrichment ratio turned out to be 8.18.

As for TQKA, the enrichment ratio is at most 0.25.

TAWY: the enrichment ratio was 6.15.

For HCAS, the enrichment ratio is at most 0.25.

For the variant TCMN, the enrichment ratio was found to be 58.3.

As for KCQA, the enrichment ratio was at most 0.25.

For TCEN, the enrichment ratio was found to be 0.333.

In the case of TCQK, the enrichment ratio worked out at 14.2.

On to SCQA, for which the enrichment ratio is at most 0.25.

As to TCQF, the enrichment ratio amounted to 6.94.

As for TCVN, the enrichment ratio turned out to be 2.66.

Consider TCQP, for which the enrichment ratio is at most 0.25.

As to TYMN, the enrichment ratio was found to be 0.285.

For TCQN, the enrichment ratio is 23.

For the variant TCQA, the enrichment ratio was found to be 16.2.

On to TCDN, for which the enrichment ratio is at most 0.25.
